Among all 360,000 compounds or so, about 3,700 (1%) were called active. This is one part of a sample in which actives are shown more often than they occur. No stated cut-off is given here; in the data, active means activation above about 30%; inactive means the rest.
The molecules below were run against D(1A) dopamine receptor (Homo sapiens) (UniProt P21728) (assay: Allosteric Agonists of the Human D1 Dopamine Receptor: qHTS). Conditions: HEK293 T-REx D1 cells, calcium flux, agonist mode; at 2 µM; stronger effect = higher value.
Sequence of D(1A) dopamine receptor (Homo sapiens) (P21728 whole entry, looked up): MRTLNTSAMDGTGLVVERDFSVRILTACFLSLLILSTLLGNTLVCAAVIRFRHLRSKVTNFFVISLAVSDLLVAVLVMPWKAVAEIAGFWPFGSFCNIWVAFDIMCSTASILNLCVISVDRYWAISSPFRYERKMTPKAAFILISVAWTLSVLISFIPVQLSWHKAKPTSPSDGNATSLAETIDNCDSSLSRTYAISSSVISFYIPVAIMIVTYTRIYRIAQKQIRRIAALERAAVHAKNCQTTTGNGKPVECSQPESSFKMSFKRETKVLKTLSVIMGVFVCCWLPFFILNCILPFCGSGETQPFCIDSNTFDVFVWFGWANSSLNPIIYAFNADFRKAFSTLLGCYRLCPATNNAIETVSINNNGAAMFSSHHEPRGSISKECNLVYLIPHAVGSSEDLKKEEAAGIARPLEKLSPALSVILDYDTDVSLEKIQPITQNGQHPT
From the text: NIH Chemical Genomics Center [NCGC] NIH Molecular Libraries Probe Centers Network [MLPCN] MLPCN Grant: NS064831-01 Assay Submitter (PI): David Sibley Dopamine receptors (DARs) are involved in the etiology and/or therapy of a number of neuropsychiatric and endocrine disorders. For instance, all receptor-based antiparkinsonian drugs work via stimulating the D1 DAR subtype whereas all FDA-approved antipsychotic agents are antagonists of this receptor. […] There are three different types of allosteric modulators that we are seeking, two of which will stimulate or augment receptor signaling, allosteric agonists and potentiators, while the third, allosteric antagonists, will attenuate receptor signaling. The present primary screening assay measures compound agonism by tracking calcium flux in a […], inducible Hek293 Trex D1 cell line.
Freshly passaged cells are plated in 1536 well black, clear bottom plates at a density of 4000 cells/well in 3 ul of complete media containing 1x tetracycline inducer. After an overnight incubation at […] in 5% CO2, cells are loaded with 2 ul of the no wash Calcium Assay Kit (ABD Bioquest) and incubated at room temperature for 30 to 90 minutes. Agonist read: A 10 cycle (1 second/cycle) baseline measurement is taken and then the FDSS online 1536 pintool delivers 23 nl of compound library (as well as dopamine controls) to the plate. The plate is measured for kinetically at 1 cycle/sec for 180 seconds and is considered to be the agonist portion of the assay (eg, compounds which activate a positive calcium response during this portion are flagged as potential agonists). Following the 180 second read, 1 ul of either an EC20 (positive modulation assay) or EC80 (negative modulation assay) is delivered by an onboard pipette head. Measurements are taken kinetically for an additional 180 seconds.
`O=C(NCc1cc(C(F)(F)F)cc(C(F)(F)F)c1)C1CC(c2cccc(F)c2)=NO1` (stereo not drawn) was tested, and the activation was 44.2% (active). In the case of `COc1ccc(C2=NOC(C(=O)NCc3ccco3)C2)cc1OC` (stereo not drawn), the activation is reported as 1.23% (inactive). `COc1ccc(CNC(=O)C2CC(c3ccc(C(F)(F)F)cc3)=NO2)cc1` (stereo not drawn) was tested, and the activation was 16.3% (inactive). In the case of `Cc1ccc(N(CC(=O)NCc2ccc(Cl)cc2)S(=O)(=O)N(C)C)cc1`, the activation is reported as -0.642% (inactive). `Cn1c(=O)c(C(=O)O)nn(-c2ccccc2)c1=O` was tested, and the activation was 1.73% (inactive). In the case of `COc1cccc(NC(=O)CSC2=Nc3ccccc3C3=NC(CC(=O)NC4CCCCC4)C(=O)N23)c1` (stereo not drawn), the activation is reported as 0.2% (inactive). In the case of `CCCN(CCC)C(=O)C1CCCN(c2ncnc3c2nc2n3CCCCC2)C1` (stereo not drawn), the activation is reported as -0.793% (inactive). In the case of `COc1ccc(NC(=O)N2CCCn3nc(C)cc32)cc1OC`, the activation is reported as -0.666% (inactive). `COc1ccc(CNC(=O)CS(=O)Cc2nc(-c3cccc(C)c3)oc2C)cc1` (stereo not drawn) was tested, and the activation was 3.98% (inactive). With `Cc1cccc(-c2nc(CS(=O)CC(=O)NC(C)CCc3ccccc3)c(C)o2)c1` (stereo not drawn) the activation was 33.5% (active). With `Cc1ccc(-c2nc(CS(=O)CC(=O)NC3CCCC3)c(C)o2)cc1` (stereo not drawn) the activation was -0.511% (inactive). With `Cc1ccc(-c2nnc(Nc3cccc(Br)c3)c3ccccc23)cc1S(=O)(=O)NCC1CCCO1` (stereo not drawn) the activation was 3.26% (inactive). With `Cc1nc2c(c(=O)n1Cc1ccco1)c1nc3ccccc3nc1n2Cc1ccccc1` the activation was 0.836% (inactive). In the case of `Cc1cc(OCC(=O)N(C)c2c(N)n(Cc3ccccc3)c(=O)[nH]c2=O)c(C(C)C)cc1Cl`, the activation is reported as -0.311% (inactive). In the case of `Cc1cc2nc3c(=O)n(Cc4ccccc4)c(=O)[nH]c3nc2cc1N`, the activation is reported as 368% (active). With `CCOCCCNC(=O)c1c(NC(=O)Cc2coc3ccc(C)cc23)sc2c1CCC2` the activation was 6.68% (inactive). With `CCOC(=O)c1ccc(-c2ccc(/C=C(\C#N)C(=O)Nc3ccc(C)cc3)o2)cc1` the activation was 6.86% (inactive). With `Cc1ccc2nc(/C(C#N)=C/c3ccccc3F)[nH]c2c1` the activation was -1.08% (inactive). With `Cc1ccc2nc(/C(C#N)=C/c3ccc(-c4ccc(C(=O)OC(C)C)cc4)o3)[nH]c2c1` the activation was 165% (active). With `O=C(Nc1c(C(=O)N2CCN(c3ccc(F)cc3)CC2)oc2ccccc12)c1ccco1` the activation was 3.39% (inactive). `COC(=O)c1cc(S(=O)(=O)N2CCN(c3cc(Cl)ccc3C)CC2)c[nH]1` was tested, and the activation was 6.55% (inactive). In the case of `O=C(O)C(c1ccccc1)N1C(=O)/C(=C\c2ccc(-c3cccc(Cl)c3)o2)SC1=S` (stereo not drawn), the activation is reported as 33.5% (active). In the case of `CN=C1S/C(=C\c2ccc(Sc3ccc(Cl)cc3)o2)C(=O)N1C`, the activation is reported as -0.0809% (inactive). With `O=C(NC(=S)Nc1cc(C(F)(F)F)ccc1N1CCOCC1)c1ccc(-c2cccc(Cl)c2)o1` the activation was 4.39% (inactive). In the case of `O=C(Nc1cccc(-c2cccc(Cl)c2)c1)C1CCN(C2CCC2)CC1`, the activation is reported as 33.2% (active). In the case of `CCc1ccccc1NC(=O)c1ccc(F)c(S(=O)(=O)NC2CCCCCC2)c1`, the activation is reported as -1.43% (inactive). `COCc1nc2ccccc2n1Cc1ccccc1Br` was tested, and the activation was 30.7% (active). `O=C(c1cccs1)c1cn(CCOc2ccc(Cl)cc2)c2ccccc12` was tested, and the activation was -1.61% (inactive). `CCOc1ccc(/C=C(\C#N)c2nc3ccccc3c(=O)[nH]2)cc1OC` was tested, and the activation was 3.27% (inactive). With `CN(C(=O)CN(CCO)CC(=O)N(C)C(C)(C)Cc1ccccc1)C(C)(C)Cc1ccccc1` the activation was 40.5% (active). For `CCN(Cc1ccccc1)C(=O)Cc1ccc(OC)c(S(=O)(=O)N2CCOCC2)c1`, the activation was 3.33% (inactive). With `COc1ccc(NC(=O)C2CCCN(S(=O)(=O)c3c(C)[nH]c(=O)[nH]c3=O)C2)c(OC)c1` (stereo not drawn) the activation was 3.17% (inactive). For `Cc1nn(CCOc2ccccc2)c(=O)n1-c1ccccc1F`, the activation was 1.91% (inactive). `Cc1c2cnn(-c3ccccc3)c(=O)c2c(C)n1CCCC(=O)N1CCN(C)CC1` was tested, and the activation was 0.261% (inactive). With `N#Cc1nc(Nc2cc(F)cc(Cl)c2)nc(NC2CCCC2)n1` the activation was 11.1% (inactive). In the case of `CCCn1c(=N)n(CC(O)COc2ccccc2OC)c2ccccc21` (stereo not drawn), the activation is reported as -0.594% (inactive). `COc1cc(NS(=O)(=O)c2cccs2)cc(OC)c1` was tested, and the activation was -0.545% (inactive). In the case of `CCOc1cc(/C=C(\C#N)C(=O)Nc2ccccc2C)ccc1OCc1cc(=O)n2nc(CC)sc2n1`, the activation is reported as 5.19% (inactive). For `CCc1ccc(/C=N/NC(=O)c2nnn(-c3nonc3N)c2CN2CCc3ccccc32)cc1`, the activation was -0.149% (inactive). For `CCOC(=O)C1CCN(c2ncnc3c2c(-c2ccccc2)cn3-c2cccc(C)c2)CC1`, the activation was -1.59% (inactive). For `COCCCNC(=O)c1c(NC(=O)c2cc(=O)c3cc(C)c(C)cc3o2)sc2c1CCCC2`, the activation was -1.72% (inactive). For `CCc1ccc(NC(=O)Cn2c(=O)n(CCC(=O)NCc3ccc4c(c3)OCO4)c(=O)c3ccccc32)cc1`, the activation was -0.957% (inactive). In the case of `Nc1cc(N2CCCCCC2)c2nonc2c1[N+](=O)[O-]`, the activation is reported as 34.1% (active). With `Cc1c(CCOC(=O)CC23CC4CC(CC(C)(C4)C2)C3)sc[n+]1Cc1ccc([N+](=O)[O-])cc1` the activation was 35.6% (active). `Fc1cccc(Cl)c1COc1ccc(-c2nnco2)cc1` was tested, and the activation was 4.97% (inactive). In the case of `CCCN1CCN(CCCNC(=O)c2ccc3nc(Cc4ccccc4)oc3c2)CC1`, the activation is reported as 4.88% (inactive). With `Nc1ccc2nc3c(=O)[nH]c(=S)[nH]c3nc2c1` the activation was 108% (active). For `CCOc1ccc(CNC(=O)c2cc(-c3ccc(Cl)s3)nc3ccccc23)cc1`, the activation was 36.4% (active). For `CCOc1ccccc1CNCc1c(C(=O)O)c(C)n(Cc2ccc(C)cc2)c1C`, the activation was 3.68% (inactive). For `CC(C)(C)c1ccc(S(=O)(=O)N2CCN(C(=O)c3cc(-c4ccc(Br)cc4)n[nH]3)CC2)cc1`, the activation was 2.7% (inactive). For `CCNC(=O)CC1C(=O)N(c2ccc(F)cc2)C(=O)N1Cc1ccc(C)cc1` (stereo not drawn), the activation was -1.09% (inactive). With `O=S(=O)(c1ccc2c(c1)OCCCO2)N1CCN(S(=O)(=O)c2c(F)cccc2F)CC1` the activation was 7.42% (inactive). In the case of `CC1(c2ccc3ccccc3c2)NC(=O)N(CC(N)=O)C1=O` (stereo not drawn), the activation is reported as 3.93% (inactive). In the case of `COc1ccc(-n2cc(CNC3CCOCC3)c(-c3cccc(F)c3)n2)cc1`, the activation is reported as 14.3% (inactive). For `CCc1cccc(NC(=O)c2cnc(N3CCOCC3)c3ccccc23)c1`, the activation was -0.292% (inactive). In the case of `COc1ccc(-c2cc(-c3ccc(F)cc3)nc3c2COc2ccccc2-3)cc1`, the activation is reported as -0.494% (inactive). `COc1cc(CN2CCC(n3nccc3NC(=O)CCCc3ccccc3)CC2)ccc1O` was tested, and the activation was 0.415% (inactive). `CCOC(=O)c1ccc(CSc2nnc3cc(C)c4ccccc4n23)cc1` was tested, and the activation was 4.34% (inactive).

Source: PubChem BioAssay AID504660 (National Center for Advancing Translational Sciences (NCATS), 2011)
Further: 0% is about no effect.
